High-throughput results as filed in PubChem BioAssay.
AI-2 QS mod: modulators of Vibrio harveyi AI-2 quorum sensing system; Vibrio harveyi JMH597 AI-2 luminescence/OD600 ratio, 9 h; active compounds read low; strain lacks LuxN and CqsS sensors; 0 = neutral-control median; activity change, % at 7.5 µM; 300,000 compounds, 0.4% hits; in the data active = activity change below about -75%, passing the limit was not always enough;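 also: luminescence divided by OD600 gain over 9 h not by final OD600 alone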
ALR H2O2 inh: human ALR oxidase inhibition via reduced H2O2; P55789; purified ALR, DTT oxidation, H2O2 HRP-luminol luminescence; inhibition, % (test concentration not listed); 290,000 compounds, 3.8% hits; AID 485317;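 active = mean replicate inhibition above about 79%, with every replicate also reaching it, limit read from the data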
Target sequence (P55789 whole entry, looked up): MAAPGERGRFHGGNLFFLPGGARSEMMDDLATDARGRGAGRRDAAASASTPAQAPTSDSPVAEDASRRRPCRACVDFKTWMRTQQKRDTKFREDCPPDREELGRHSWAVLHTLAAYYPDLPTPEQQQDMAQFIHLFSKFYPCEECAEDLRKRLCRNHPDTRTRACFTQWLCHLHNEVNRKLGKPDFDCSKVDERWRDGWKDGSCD
HIF act: HIF pathway transcriptional activation. activation, % at 7.5 µM (by protocol). U2OS HRE-luciferase reporter, luminescence; normalized: DMSO 0%, desferrioxamine 100%. 300,000 compounds, 0.32% hits;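 active = mean activation of at least 10% of the iron chelator positive control signal, with at least half of replicates also reaching 10%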
SUMO Mot1 rescue: SUMOylation pathway inhibition by Mot1-301 growth rescue; S. cerevisiae Mot1-301 growth rescue, ATP luminescence, 38.5C; percent above DMSO median, 100 means doubled; growth rescue, % at 18.8 µM; 320,000 compounds, 1% hits;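 active = every valid replicate shows activation above 250% relative to neutral control wells; inactive = the rest, any valid replicate at or below 250%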;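 also: OY570 slx delta 5 strain wells were the positive control but not used for scaling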
Numbers without * were called inactive; / = no result shown. An excerpt weighted towards active compounds, which were near 4.8% of everything screened.

SMILES	AI-2 QS mod	ALR H2O2 inh	HIF act	SUMO Mot1 rescue
COc1cc(C(=O)NS(=O)(=O)c2ccccc2C)ccc1Cc1cn(C)c2ccc(NC(=O)OC3CCCC3)cc12	16.2	97.3*	0.4	3.1
S=c1[nH]ncn1/N=C/c1ccccn1	11.4	92.2*	-0.3	4.5
COC(OC)c1nc(SCC(=O)Nc2cccc(Cl)c2)ncc1C(=O)O	5.8	98.6*	0.4	4.8
COc1cc(/C=N\NC(=O)c2ccc(-c3ccccc3)cc2)cc(OC)c1O	35.8	96.0*	5.1	9.7
Cc1ccc(C2c3[nH]c4ccccc4c3C[C@H]3C(=O)N(c4ccccc4C(=O)N4CCC[C@@H]4C(=O)O)C(=O)N23)cc1 (some centres not stated)	21.5	98.2*	-0.1	-10.8
Cc1ccccc1-c1nc(CS(=O)(=O)CC(=O)NCCN2CCOCC2)c(C)o1	4.5	22.1	-0.3	1.6
CCOc1ccc(CCNC(=O)CS(=O)Cc2nc(-c3ccc(OC)c(OC)c3)oc2C)cc1OCC (configuration not stated)	-4.9	99.5*	0.0	-1.9
COc1ccc(C(CNC(=O)c2[nH]c(C)c(C(C)=O)c2C)N2CCOCC2)cc1 (configuration not stated)	/	-6.8	/	43.1
COC(=O)c1ccc(CSc2ncnc3c2nnn3-c2ccc(F)cc2)o1	1.9	98.7*	-0.2	23.4
Cc1cccc(NC(=O)CSCC(=O)N(C)Cc2c(F)cccc2Cl)c1	6.8	-4.4	0.0	30.6
CC(C)(C)c1[nH]c2ccccc2c1/C=N/O	8.9	98.8*	-0.2	1.2
CCc1ccc(CN(C)C(=O)c2cc(COc3cccc4cnccc34)on2)cc1	-60.2	-7.6	-1.5	-3.7
CCn1c(CNC(=O)c2cccc(C)c2)nnc1SCC(=O)Nc1nnc(C)s1	13.3	/	-0.1	-0.3
O=c1sc2ccccc2c(N2CCOCC2)c1[N+](=O)[O-]	5.1	41.0	-0.8	-17.5
Cc1ccc(CNC(=O)COC(=O)c2cccc(S(=O)(=O)N3CCCCC3)c2)cc1	/	-3.3	/	11.8
COc1cc(NC(=O)NCCN2CCN(c3ccccc3)CC2)cc(OC)c1OC	-4.9	97.6*	0.7	-7.3
CC1C/C(=N/NC(=O)c2cccc(F)c2)c2ccc(O)cc2C1 (configuration not stated)	8.9	98.8*	2.6	-5.6
CCOc1ccc(C2C(C(=O)c3ccco3)=C(O)C(=O)N2CCN2CCOCC2)cc1 (configuration not stated)	13.0	-1.3	0.4	2.9
COc1ccc(S(=O)(=O)N(C)CC(=O)N2CCN(c3ccccc3)CC2)cc1	21.5	61.5	-0.2	143.1
Cn1c(=S)[nH]c2ccccc21	32.7	84.3*	0.1	-13.1
COc1ccc(C(=O)O)c(OC)n1	9.6	-2.3	-0.3	313.3*
CC(C)(C)OC(=O)NCCc1nnc(S(=O)(=O)Cc2ccc(Cl)cc2Cl)o1	-88.8*	1.8	-1.6	87.3
O=S(=O)(NC1CCCCC1Nc1ccccc1)c1ccccc1 (configuration not stated)	11.1	99.5*	0.0	-11.6
Cc1ccc(-c2nc(CS(=O)CC(=O)NCc3ccccn3)c(C)o2)cc1 (configuration not stated)	15.3	99.6*	0.3	-5.7
CN1CCN(C(=O)C2CC(=O)N(c3ccc(Cl)cc3)C2)CC1 (configuration not stated)	15.3	0.3	-0.1	-19.4
SMILES	AI-2 QS mod	ALR H2O2 inh	HIF act	SUMO Mot1 rescue
Cc1ccn2cc(-c3cccc(NS(C)(=O)=O)c3)nc2c1	9.5	97.0*	2.5	-16.4
O=C(Nc1cccc(-c2cn3ccsc3n2)c1)c1ccccc1	7.3	91.3*	0.8	-0.9
COc1ccc(-c2cc(-c3n[nH]c(=S)n3-c3cc(OC)ccc3OC)[nH]n2)cc1	11.2	82.9*	-0.3	9.7
Oc1ccc(Cc2ccc(Cl)cc2)c(O)c1	-21.2	96.5*	0.1	17.5
Cc1ccccc1SCC(=O)OCC(=O)Nc1ccc(N(C)C)cc1	-7.5	99.2*	0.1	/
COc1ccc(CC(=O)Oc2ccc(Cl)cc2Br)cc1S(=O)(=O)N1CCOCC1	21.3	0.9	-0.7	7.9
Cc1ccc(Cl)cc1NC(=O)Nc1c(C)n(C)n(-c2ccccc2)c1=O	21.8	-3.5	-1.1	-12.4
Cc1ccc(C)c(-n2ccnc2SCC(=O)c2c(N)n(C3CC3)c(=O)[nH]c2=O)c1	/	1.5	/	-17.1
CC(Sc1nnc(C2CC2)n1C1CC1)C(=O)Nc1ccccc1C#N (configuration not stated)	/	/	/	-2.1
O=C(OCc1nnc(-c2cccs2)o1)C1=NN(c2ccccc2)C(=O)CC1	/	-3.1	/	47.0
O=C(O/N=C1\CCS(=O)(=O)c2sccc21)c1c(F)cccc1F	10.5	0.9	-0.7	-2.3
S=c1[nH]nc(-c2cccnc2)n1/N=C/c1cccs1	21.5	97.4*	-0.1	21.0
CC(CCc1ccco1)NC(=O)c1cccc2c1C(=O)N(C1CCCCC1)C2 (configuration not stated)	4.4	1.2	-0.2	-2.7
CCCCc1ccc(NC(=O)CSc2nc(=O)n(CCN(CC)CC)c3c2CCCC3)cc1	-8.0	98.1*	1.2	5.5
CCOC(=O)c1ccc(NC(=O)CSCCC(=O)O)cc1	34.2	98.7*	-1.3	17.1
Cc1cccc(C(=O)O/N=C(\N)c2cccc([N+](=O)[O-])c2)c1	6.2	-30.9	3.7	10.7
Cc1ccc(C2=NN=C(NC(=O)CSc3nncn3C)SC2)cc1	4.8	99.5*	0.9	-3.5
Cc1ccc2c(CN3CCC(C(N)=O)CC3)cc(=O)oc2c1C	/	94.7*	-4.4	39.1
CN1CC(=O)N2C(c3ccc(Cl)cc3)c3[nH]c4ccccc4c3C[C@H]2C1=O (some centres not stated)	9.4	98.5*	-1.7	-1.4
COc1ccc(OC)c(CNC(=O)C2CCCN(S(=O)(=O)N3CCC(C)CC3)C2)c1 (configuration not stated)	22.6	-2.6	24.7*	284.1
O=C(CN(Cc1ccc(Cl)cc1)C(=O)CNS(=O)(=O)c1ccc(F)cc1)NCC1CCCO1 (configuration not stated)	7.8	-2.3	0.0	-3.6
CC(C)C[C@H](N)c1nnc(S(=O)(=O)Cc2ccc(F)cc2)o1	-87.7*	98.2*	-0.4	-25.2
O=C(Nc1ccc(O)cc1)C1CC=CCC1 (configuration not stated)	16.1	98.5*	-0.1	-13.6
O=C(N/N=C1/CCSC1)c1cc(Br)ccc1O	28.0	92.7*	0.2	-5.5
O=C(CCc1ccccc1)N/N=C/c1cc(Br)ccc1O	2.9	0.5	12.1*	-4.6
SMILES	AI-2 QS mod	ALR H2O2 inh	HIF act	SUMO Mot1 rescue
Cc1cccc(NC(=O)CSCC(=O)NCc2ccco2)c1	34.6	-13.5	0.6	2.4
Cc1nc(-c2ccc(S(=O)(=O)Nc3ccc(Br)cc3F)cc2)co1	25.9	-3.6	0.0	7.8
CCN(CC)CCNC(=O)c1ccc(NC(=O)/C=C/c2ccc3ccccc3n2)cc1	15.5	21.8	-0.9	-4.7
N#CCCN(C(=O)CSc1ccc2c(c1)OCCO2)c1ccccc1	21.3	88.5*	0.3	2.7
COCCNC(=O)CS(=O)Cc1nc(-c2ccc(OC)cc2)oc1C (configuration not stated)	16.4	98.7*	-0.3	-9.9
CCn1c(SCC(=O)Nc2ccc(OC)c(OC)c2)nc2c(c1=O)SCC2	24.9	99.0*	-0.2	-25.9
Cc1cccc(-n2ccnc2CN2CCN(C3CCCC3)C(CCO)C2)c1 (configuration not stated)	14.6	0.4	0.2	-33.2
